Experimental data from PubChem BioAssay AID1259415 (National Center for Advancing Translational Sciences (NCATS), 2018).
Several values for one entry are separate records, joined by “and”; a condition that tells them apart may be missing. Equal entries are not always repeated. About 18,000 (4.4%) of roughly 410,000 compounds were called active. About 7% were inconclusive and are not listed. Rule as the data show it: active = activity change below about -60%; inconclusive = no clear call, values can overlap the other calls; inactive = above about -39%. Many of the other results were omitted from the sample, so actives are more common in it than they were. Where a structure was tested more than once in an assay, its records may differ in their call.

Experiment: qHTS Assay for inhibitors of the human cytomegalovirus (HCMV)
Details: HFF cells, HCMV-luciferase reporter, 72 h; at 57.5 µM; stronger effect = lower value
Outline: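 Screen run at 2 compound doses on HFFs infected with reporter HCMV, MOI 1 PFU/cell. Luciferase activity from cell lysates at 72 h post infection gave inhibition relative to buffer-only and Salinomycin wells.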
% is scaled to controls: 0 for no effect and ±100 for the full control effect.

Row | Compound | activity change, negative = inhibition
1 | CCc1cnc2c(c1SCC(=O)N1CCC(C)CC1)c(=O)n(C)c(=O)n2C | -18.2% (inactive)
2 | COC(=O)c1c(NC(=O)CN2CCN(S(=O)(=O)c3ccccc3[N+](=O)[O-])CC2)sc2c1CCC(C)C2 (configuration not stated) | -60.3% (active)
3 | CCOc1ccccc1Nc1nnc(SCC(=O)Nc2cc(C)on2)s1 | 45.8% (inactive)
4 | CC1CCCCC1NC(=O)CSc1nnc(N)s1 (configuration not stated) | 41.4% (inactive)
5 | Cn1nccc1C(=O)NC1CCCc2c1cnn2-c1ccc(F)cc1F (configuration not stated) | -81.5% (active)
6 | CN(CC(=O)Nc1ccccc1F)S(=O)(=O)c1ccc2c(c1)c(=O)n(C)c(=O)n2C | 3.4% (inactive)
7 | COc1cc(/C=C/c2ccc(/C=C/c3cc(OC)c(OC)c(OC)c3)cc2)cc(OC)c1OC | -35.4% (inactive)
8 | COc1cc(OC)cc(-c2cc3ccc(F)cc3cn2)c1 | 59.6% (inactive)
9 | COc1ccc(NC2=CC(=S)NC(C)(C)C2)cc1 | 42.8% (inactive)
10 | Cc1ccc(Cl)cc1NC(=O)C1CCCN(c2cnccn2)C1 (configuration not stated) | -33.4% (inactive) and -71.5% (active)
11 | COc1ccc(S(=O)(=O)NNC(=O)Nc2ccc(C)cc2)c(OC)c1 | -7.23% (inactive)
12 | CC(C)N(Cc1ccccc1)C(=O)COC(=O)c1ccccc1SCC(=O)N1CCCC1 | -8.52% (inactive)
13 | O=C(COC(=O)CNC(=O)C1CCCCC1)NCc1ccccc1 | 69.4% (inactive)
14 | COc1ccccc1C(=O)NCCn1cc(SCc2ccccc2Cl)c2ccccc21 | 20.2% (inactive)
15 | Cc1noc(C)c1S(=O)(=O)N(C)C[C@H]1Oc2c(NC(=O)Nc3ccc4c(c3)OCO4)cccc2C(=O)N([C@H](C)CO)C[C@@H]1C | 22.1% (inactive)
16 | COc1ccc(-c2cn3c(C)c(C(=O)Nc4cc(C)cc(C)c4)sc3n2)cc1 | 27.8% (inactive)
17 | Cc1cc(-c2ccccc2)n2nc(-c3ccccc3)cc2n1 | -2.35% (inactive)
18 | Cc1ccc(-n2c(SCC(=O)c3ccccc3)nc3c([nH]c4ccccc43)c2=O)cc1 | 37% (inactive)
19 | CNP1(NC)=Nc2nn(-c3ccccc3)c(N)c2C(c2ccccc2)=N1 | 43.5% (inactive)

Row | Compound | activity change, negative = inhibition
20 | Cc1ccc(C(=O)OCC(=O)Nc2ccc(Cl)cn2)cc1S(=O)(=O)N1CCOCC1 | -11.7% (inactive)
21 | CCOc1ccc(S(=O)(=O)Nc2ccc3oc4c(c3c2)CC(C)CC4)cc1 (configuration not stated) | 33.8% (inactive)
22 | CC(C)(C)c1ccc(C(=O)NCc2nnc(SCC(=O)N3CCCc4ccccc43)n2-c2ccccc2)cc1 | -18.4% (inactive)
23 | CCCn1c(NCc2ccccc2F)nc2ccccc21 | 49.2% (inactive)
24 | COC(=O)c1nc2n(n1)C(c1ccc([N+](=O)[O-])cc1)C(C(=O)Nc1ccc(Cl)cc1)=C(C)N2 (configuration not stated) | 5.33% (inactive)
25 | O=C(CC(CC(=O)c1ccccc1)c1ccco1)c1ccccc1 | -38.2% (inactive)
26 | O=C(/C=C/c1ccc(Cl)c([N+](=O)[O-])c1)c1cccnc1 | -80.5% (active)
27 | COCC(C)n1c(C)cc(C(=O)COc2ccc(C)nc2[N+](=O)[O-])c1C (configuration not stated) | -71.3% (active)
28 | Cc1cc(NC(=O)C(C)SCC(=O)Nc2cccc(S(=O)(=O)N3CCCCCC3)c2)no1 (configuration not stated) | -103% (active)
29 | Cc1ccc(NC(=O)C2CCC(C(C)(C)C)CC2)cc1S(=O)(=O)N1CCOCC1 (configuration not stated) | -25.3% (inactive)
30 | CCCCC(CC)CNC(=O)C1CCN(S(=O)(=O)c2cccc3nsnc23)CC1 (configuration not stated) | -8.64% (inactive)
31 | c1ccc2c(c1)C(=NC1CCCCC1)NC2=NC1CCCCC1 | -38.8% (inactive)
32 | COc1ccc(NC(=O)Cn2c(=O)cc(C)c3c(C)nn(-c4cccc(Cl)c4C)c32)cc1OC | -103% (active)
33 | COc1ccc(-c2onc(C)c2C)cc1S(=O)(=O)NCC1CCN(Cc2cccc(F)c2)CC1 | 0% (inactive)
34 | CCc1ccccc1NC(=O)c1cnn(-c2ccc(F)cc2)c1C1CCNCC1 | 2.44% (inactive)
35 | COc1cc2c(cc1OC)C(C(=O)NCc1ccco1)C1c3ccccc3CCN1C2=O (configuration not stated) | 3.83% (inactive)
36 | CCc1ccccc1NC(=O)N1CCC2(CC1)Oc1ccccc1C(=O)N2Cc1ccccc1F | 6.91% (inactive)
37 | O=C(c1ccco1)N(Cc1nc2ccccc2c(=O)[nH]1)C1CCCC1 | -0.921% (inactive)
38 | O=C(Nc1c(C(=O)N2CCCCC2)cnn1-c1ccccc1)c1ccco1 | 22.9% (inactive)

Row | Compound | activity change, negative = inhibition
39 | CCCc1cc(=O)oc2c(C)c(O)c(CN3CCCCC3)cc12 | -20.3% (inactive)
40 | Cc1ccc(N2CCN(C(=O)CCc3c(C)nc4c(c3C)c(=O)n(C)c(=O)n4C)CC2)c(C)c1 | -5.59% (inactive)
41 | CSc1nn(Cc2cccc(C)c2)c(N)c1S(=O)(=O)c1ccccc1 | -39.1% (inactive)
42 | O=c1cc(-c2ccccc2)[nH]c2cc(F)ccc12 | -67.4% (active)
43 | Cc1nc(N2CCOCC2)c2c(C)c(C(=O)Nc3ccc(C(F)(F)F)cc3)sc2n1 | -84.9% (active)
44 | Cc1ccc(C)n1-c1nnc(N2CCC(C(=O)NCc3ccc(F)cc3)CC2)s1 | 29.6% (inactive)
45 | Cc1ccc(NC(=O)CN2C(=O)C(c3ccc(F)cc3)=NC23CCCCCC3)c(C)c1 | 0.733% (inactive)
46 | O=C(C1CCC1)N1CCc2cc(S(=O)(=O)NCc3cccnc3)ccc21 | -32% (inactive)
47 | COc1cccc(NC(=O)C(=O)NCC(c2ccc3c(c2)OCO3)N2CCN(C)CC2)c1 (configuration not stated) | 44% (inactive)
48 | COc1ccc(S(=O)(=O)N2CCOCC2)cc1NC(=O)CSc1nnc(NC2CC2)s1 | 18.1% (inactive)
49 | CCC(C)(C)NC(=O)CN(Cc1cccs1)C(=O)CNS(=O)(=O)c1ccc(F)cc1 | -8.36% (inactive)
50 | Cc1c(NC(=O)Cc2ccccc2)cccc1-c1nc2cccnc2s1 | -66.4% (active)
51 | Cc1nc(Nc2ccc3c(c2)OCCO3)c2nnn(Cc3ccccc3Cl)c2n1 | -91.8% (active)
52 | CCOC(=O)c1ccc(N2C(=O)c3[nH]nc(-c4ccccc4)c3C2c2ccc(C(C)C)cc2)cc1 (configuration not stated) | -27.7% (inactive)
53 | CC1CCCN(c2cc3c(cc2F)c(=O)c(S(=O)(=O)c2cccc(Cl)c2)cn3Cc2ccccc2)C1 (configuration not stated) | -26.5% (inactive)
54 | CC(C)c1ccc(NC(=O)c2ccc(Cn3nc(N4CCN(c5ccccc5)CC4)ccc3=O)o2)cc1 | -19.5% (inactive)
55 | Cc1ccc(C)c(N2CCN(C(=O)Cn3nc(C)c4sc5ccccc5c4c3=O)CC2)c1 | 23.4% (inactive)
56 | O=C(CSc1ncc(CO)n1Cc1ccc(F)cc1)NCc1ccco1 | -7.64% (inactive)
57 | Cc1ccc(S(=O)(=O)N2[C@@H](c3cccc4ccccc34)C(C(=O)O)=C[C@H]2C(C)(C)C)cc1 | -14.1% (inactive)
